The source of these data is PubChem BioAssay (NCATS).

Molecules are shown by their SMILES. Values joined by “and” are separate entries in the source; they are usually repeats but may differ in a detail not shown here. Identical values can stand only once. Results filed as inconclusive are left out. The source holds several records for some structures; these can differ, active in one and inactive in another. Active and inactive are the calls of the source. Calls follow the shape of the dose curve; as a rule, active = well fitted inhibition curve with a large enough effect; inconclusive = small, poorly fitted or top-dose-only effect; inactive = flat fitted curve, though single readings scatter.
% is scaled to controls: 0 for no effect and ±100 for the full control effect; potency is read from the fitted curve at half-maximal effect.

This experiment can be described thus: P-glycoprotein substrates identified in KB-8-5-11 adenocarcinoma cell line, qHTS therapeutic library screen (AID 1346987). Also: nearly all actives have a fitted effect of over 65% in size. Particulars: KB-8-5-11 (P-gp overexpressing) viability, CellTiter-Glo, 72 h; series mostly up to 44.5 µM; activity change, negative = cytotoxicity: at the top concentration. From the text:
The ATP-binding cassette transporters P-glycoprotein (P-gp) is known to limit brain penetration of many chemotherapy drugs. […] As such, we developed a high-throughput screen (HTS) to identify substrates of P-gp from a series of chemical libraries including the National Center for Advancing Translational Sciences Pharmaceutical Collection NPC, 2,816 compounds), testing a total of 10,804 compounds, most of which have known mechanisms of action. We used the CellTiter-Glo viability assay to test library compounds against the parental KB-3-1 human cervical adenocarcinoma cell line and the colchicine-selected sub-line KB-8-5-11 that over-expresses P-gp. KB-8-5-11 cells were also tested in the presence of a P-gp inhibitor (tariquidar) to assess reversability of transporter-mediated resistance. Of the tested compounds, a total of 90 P-gp substrates were identified including 55 newly identified P-gp substrates. Substrates were confirmed using an orthogonal killing assay against HEK-293 cells transfected with P-gp. As exemplars, we confirmed that […] (cyclin-dependent kinase inhibitor); AT9283, (Janus kinase 2/3 inhibitor); ispinesib (kinesin spindle protein inhibitor); gedatolisib (PKI-587, phosphoinositide 3-kinase/mammalian target of rampamycin inhibitor); GSK-690693 (AKT inhibitor); and KW-2478 (heat shock protein 90 inhibitor) were substrates , and direct ATPase stimulation was assessed. ABCG2 was also found to confer high levels of resistance to AT9283, GSK-690693 and gedatolisib, while ispinesib, AT7519 and KW-2478 were weaker substrates.
The HeLa derivative cell line, KB-3-1, and its colchicine-selected, P-gp-overexpressing subline, KB-8-5-11 were maintained in DMEM with 10% FCS and Pen/Strep with glutamine at 37 degree C in 5% CO2. For KB-8-5-11 cells, colchicine was added to the medium at a concentration of 100 ng/mL. HEK-293 cells transfected with empty vector (pcDNA) or vector containing human ABCB1 (MDR-19) or ABCG2 (R-5) have been described previously (Robey, Lin, Qiu, Chan & Bates, 2011) and were maintained in EMEM supplemented with 10% FCS, Pen/Strep and glutamine with 2 mg/ml G418 to select for the expression of the transporter. Cultures were confirmed to be free of mycoplasma infection using the MycoAlert Mycoplasma Detection Kit (Lonza, Walkersville, MD). For the screen, assay medium was identical to culture medium except for KB-8-5-11 where colchicine was excluded from the medium.
All cell lines were plated into 1536-well plates at 500 cells/well in 5 uL media. Compounds were then pinned in dose-response using a 1536-head pin tool (Kalypsis, San Diego, CA) and plates were incubated at 37 degree C in 5% CO2 for an additional 72 h. CellTiter-Glo reagent (Promega) was dispensed into the wells, incubated for 5 min and luminescence was read on a ViewLux instrument (Perkin-Elmer). Cytotoxic compounds were defined as those that yielded a curve class of -1.1, -1.2, -2.1, -2.2, -2.3, or -2.4, a maximum response of >50% and an AC50 of < 10 uM. Cherry-picked hits from screening analysis were tested with both the KB pair of cell lines, and the pcDNA (empty vector control) and MDR-19 (P-gp overexpressing) pair were tested, in the absence and presence of tariquidar.
Background: In qHTS, concentration-response curves come from the screen itself.
On to `C[N+](C)(C)CC(=O)O`, for which the Potency result was “inactive”.

With `C[C@@]12OC(=O)[C@]1([C@@H](O)[C@@H]1C=CCCC1)NC(=O)[C@H]2CCCl`, the Potency is 148 nM (active).

As to `CC(N[C@H]1C[C@H]1c1ccccc1)c1ccc2c(c1)OCCO2` (stereo not given in full), the “activity change, negative = cytotoxicity” value is 4.57% (inactive).

With `Cc1cc(O)ccc1Cl`, the “activity change, negative = cytotoxicity” value was 4.75% (inactive).

`CC(=Cc1csc(C)n1)[C@@H]1C[C@H]2O[C@]2(C)CCC[C@H](C)[C@@H](O)[C@@H](C)C(=O)C(C)(C)[C@@H](O)CC(=O)O1`: the Potency was 1 nM (active).

Regarding `CC(C)[C@]12O[C@H]1[C@@H]1O[C@]13[C@]1(O[C@H]1C[C@H]1C4=C(CC[C@@]13C)C(=O)OC4)[C@@H]2O`, the Potency was 20.6 nM (active).

As for `CC[C@@]1(O)C(=O)OCc2c1cc1n(c2=O)Cc2cc3ccccc3nc2-1`, the Potency was 332 nM (active).

On to `CC1(N2CCC(n3c([C@@H]4CCCNC4)nc4ccccc43)CC2)CCCCCCC1`, for which the Potency is 23.5 µM (active) and 20.6 µM (active).

As to `O=C(N[C@@H](COc1ccc2[nH]c(=O)[nH]c2c1)c1ccccc1)c1cccn(Cc2ccc(F)c(F)c2)c1=O`, the Potency result is “inactive”.

Consider `COCC1(CO)C(=O)C2CCN1CC2` (stereo not given), for which the “activity change, negative = cytotoxicity” value was 9.03% (inactive).

Turning to `CC(=O)O[C@@]12CO[C@H]1C[C@H](O)[C@@]1(C)C(=O)[C@H](O)C3=C(C)[C@@H](O)C[C@@](O)([C@@H](OC(=O)c4ccccc4)[C@@H]21)C3(C)C`, the Potency was 7430 nM (active).

For the molecule `COc1nn(CSP(=S)(OC)OC)c(=O)s1`, the “activity change, negative = cytotoxicity” value is 7.14% [at 93.4 µM] (inactive).

For the molecule `CSCC[C@@H](NC(=O)[C@@H](Cc1ccccc1)NC(=O)CNC(=O)CNC(=O)[C@@H](N)Cc1ccc(O)cc1)C(=O)O`, the “activity change, negative = cytotoxicity” value is 2.67% (inactive).

For the molecule `COC(=O)c1cncn1C(C)c1ccccc1` (stereo not given), the “activity change, negative = cytotoxicity” value is -6.8% (inactive).

On to `CC(=O)Nc1ccc(OC[C@](C)(O)C(=O)Nc2ccc([N+](=O)[O-])c(C(F)(F)F)c2)cc1`, for which the Potency result was “inactive”.

In the case of `Oc1ccc2c3c1O[C@H]1[C@@H](O)C=C[C@H]4[C@@H](C2)NCC[C@@]341`, the “activity change, negative = cytotoxicity” value was -5.18% [at 93.4 µM] (inactive).

For the molecule `O=C(O)c1cc(Oc2ccc(C(F)(F)F)cc2Cl)ccc1[N+](=O)[O-]`, the “activity change, negative = cytotoxicity” value was -3.48% (inactive).

For the molecule `Nc1ccc(Cl)cc1`, the “activity change, negative = cytotoxicity” value is 11% [at 93.4 µM] (inactive).

Regarding `CCOP(=O)(OCC)C(C)NC(=O)N(CCCl)N=O` (stereo not given), the call was inactive.

On to `CCOC(=O)Nc1ccc(NCc2ccc(F)cc2)cc1N`, for which the Potency result was “inactive”.

Turning to `O=c1cccc2n1CC1CNC[C@H]2C1`, the “activity change, negative = cytotoxicity” value was 4.82% (inactive).

In the case of `CC1=NN=C(c2ccc(N)cc2)c2cc3c(cc2C1)OCO3`, the “activity change, negative = cytotoxicity” value was 2.75% (inactive).

For `Cc1ccccc1-n1c(Cn2cnc3c(N)ncnc32)nc2cccc(C)c2c1=O`, the Potency is 590 nM (active).

On to `C[C@]12Cc3cn[nH]c3C[C@@H]1CC[C@@H]1[C@H]2CC[C@@]2(C)[C@H]1CC[C@]2(C)O`, for which the “activity change, negative = cytotoxicity” value was -1.57% (inactive).

Regarding `CCOC(=O)c1cncn1[C@H](C)c1ccccc1`, the “activity change, negative = cytotoxicity” value was -1.72% (inactive).

For the molecule `O=C(O)CNC(=O)c1c(O)c2ccccc2n(Cc2ccccc2)c1=O`, the Potency result was “inactive”.

With `NC(=O)CN1CC(O)CC1=O` (stereo not given), the “activity change, negative = cytotoxicity” value was 1.53% (inactive).

`O=C(NCC1CCOCC1)c1cnc(Nc2ccc(Cl)cc2Cl)nc1C(F)(F)F`: the “activity change, negative = cytotoxicity” value was 5.32% (inactive).

`c1ccc(C2(c3ccccc3)CC2C2=NCCN2)cc1` (stereo not given): the “activity change, negative = cytotoxicity” value is -2.42% (inactive).

As for `CC=C(C)C(=O)N[C@@H](c1ccccc1)[C@@H](O)C(=O)O[C@H]1C[C@@]2(O)[C@@H](OC(=O)c3ccccc3)[C@@H]3[C@]4(OC(C)=O)CO[C@@H]4C[C@H](O)[C@@]3(C)C(=O)[C@H](OC(C)=O)C(=C1C)C2(C)C`, the Potency was 33.2 nM (active).

As to `O=C(O)COc1ccccc1`, the “activity change, negative = cytotoxicity” value is -1.73% (inactive).

Turning to `CC(=O)OCC1=C(C(=O)O)N2C(=O)[C@@H](N)[C@@H]2SC1`, the “activity change, negative = cytotoxicity” value was 6.16% (inactive).

For `O=[N+]([O-])c1ccc([As](=O)(O)O)cc1`, the “activity change, negative = cytotoxicity” value was -7.76% (inactive).

As for `COc1ccc(N(C(=O)Oc2c(C)cccc2C)c2ccnc(Nc3ccc(N4CCN(C)CC4)cc3)n2)c(OC)c1`, the Potency result is “inactive and 20.6 µM (active)”.

Regarding `CCOC(=O)c1c(C(C#N)=CN)c2ccc(Cl)c(Cl)c2n1C`, the “activity change, negative = cytotoxicity” value was -0.772% (inactive).

As to `O=C(Oc1ccc([N+](=O)[O-])cc1)N1CCC(C(O)(c2ccc3c(c2)OCO3)c2ccc3c(c2)OCO3)CC1`, the Potency entry is “inactive”.

In the case of `CC(O)CN1CCN(CC(=O)[O-])CCN(CC(=O)[O-])CCN(CC(=O)[O-])CC1.[Gd+3]` (stereo not given), the Potency entry is “inactive”.

For the molecule `Nc1ccc(Sc2ccc(N)cc2)cc1`, the “activity change, negative = cytotoxicity” value was -27.6% [at 93.4 µM] (inactive).

In the case of `C[C@]12CC[C@H]3[C@@H](CCC4=CC(=O)CC[C@@]43C)[C@H]1CC[C@H]2OC(=O)CCC1CCCC1`, the result was inactive.

For `Cc1ccc(Cl)c(O)c1`, the “activity change, negative = cytotoxicity” value is -15% (inactive).
